The results in this text go back to PubChem BioAssay (EPA / NIEHS).

Read-out in assay [1]: sulfotransferase 2A1 (SULT2A1), SULT2A1 (gene 6822)
The assay can be described thus: LTEA_HepaRG_SULT2A1: Life Technologies and Expression Analysis (LTEA) Assay for sulfotransferase 2A1 (SULT2A1) using HepaRG (AID 2283531; active = hit-call score of the fitted dose curve at least 0.9, where 1 is the maximum; inactive = score below 0.9). To be noted: mRNA level, 48 h; actives raise or lower the signal. The method in brief:
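Cells were plated and cultured 48 h, switched to serum-free induction medium, then dosed in duplicate for 48 h (8 concentrations, max 100 uM). RNA was isolated and SULT2A1 expression measured by qRT-PCR; gain or loss of signal fitted relative to DMSO.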

Read-out in assay [2]: Transforming Growth Factor (TGFA), TGFA (gene 7039)
The assay can be described thus: LTEA_HepaRG_TGFA: Life Technologies and Expression Analysis (LTEA) Assay for Transforming Growth Factor (TGFA) using HepaRG (AID 2283532; active = hit-call score of the fitted dose curve at least 0.9, where 1 is the maximum; inactive = score below 0.9). To be noted: mRNA level, 48 h; actives raise or lower the signal. The method in brief: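 TGFA transcript quantified by qRT-PCR (Fluidigm arrays) against three housekeeping genes, after 48 hours chemical treatment of HepaRG cells. Top concentration 100 uM with half-log dilutions, 8 points, duplicates, 0.5% DMSO.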

Read-out in assay [3]: Transforming Growth Factor (TGFB1), TGFB1 (gene 7040)
The assay can be described thus: LTEA_HepaRG_TGFB1: Life Technologies and Expression Analysis (LTEA) Assay for Transforming Growth Factor (TGFB1) Transporter using HepaRG (AID 2283533; active = hit-call score of the fitted dose curve at least 0.9, where 1 is the maximum; inactive = score below 0.9). To be noted: mRNA level, 48 h; actives raise or lower the signal. The method in brief:
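Expression change of TGFB1 in human HepaRG cells is measured after a 48 h chemical exposure, up to 100 uM in 0.5% DMSO vehicle. Curves are fitted in both directions relative to the DMSO baseline.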

Read-out in assay [4]: TIMP1, TIMP1 (gene 7076)
The assay can be described thus: LTEA_HepaRG_TIMP1: Life Technologies and Expression Analysis (LTEA) Assay for TIMP1 using HepaRG (AID 2283534; active = hit-call score of the fitted dose curve at least 0.9, where 1 is the maximum; inactive = score below 0.9;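 also: TaqMan qRT-PCR signal normalized to ACTB GAPDH and POLR2A housekeeping genes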). Conditions: mRNA level, 48 h; actives raise or lower the signal. The method in brief:
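We dosed human liver HepaRG cultures for 48 hours with up to 100 uM test chemical and measured TIMP1 expression by qRT-PCR. Activity in either direction is fitted relative to the 0.5% DMSO vehicle.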

Read-out in assay [5]: Thyroid Hormone Responsive (THRSP), THRSP (gene 7069)
The assay can be described thus: LTEA_HepaRG_THRSP: Life Technologies and Expression Analysis (LTEA) Assay for Thyroid Hormone Responsive (THRSP) using HepaRG (AID 2283536; active = hit-call score of the fitted dose curve at least 0.9, where 1 is the maximum; inactive = score below 0.9). Conditions: mRNA level, 48 h; actives raise or lower the signal. The method in brief: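 THRSP transcript quantified by Fluidigm qRT-PCR against three housekeeping genes after 48 h chemical exposure of HepaRG cells in serum-free induction medium; eight-point half-log series, top 100 uM, 0.5% DMSO vehicle, duplicate wells.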

Read-out in assay [6]: Cellular tumor antigen p53 (Homo sapiens) (UniProt P04637)
Put plainly: LTEA_HepaRG_TP53: Life Technologies and Expression Analysis (LTEA) Assay for Tumor Protein P53 (TP53) using HepaRG (AID 2283537; active = hit-call score of the fitted dose curve at least 0.9, where 1 is the maximum; inactive = score below 0.9). To be noted: mRNA level, 48 h; actives raise or lower the signal. Put shortly:
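Gain or loss of TP53 mRNA signal is scored relative to 0.5% DMSO after 48 h chemical treatment of HepaRG liver cells, tested in duplicate at eight half-log concentrations up to 100 uM.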

Read-out in assay [7]: UDP glucuronosyltransferase (UGT1A1), UGT1A1 (gene 54658)
Put plainly: LTEA_HepaRG_UGT1A1: Life Technologies and Expression Analysis (LTEA) Assay for UDP glucuronosyltransferase (UGT1A1) using HepaRG (AID 2283538; active = hit-call score of the fitted dose curve at least 0.9, where 1 is the maximum; inactive = score below 0.9). Conditions: mRNA level, 48 h; actives raise or lower the signal. Put shortly:
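Cells are plated, cultured 48 h, switched to serum-free induction medium, then dosed 48 h at eight concentrations (max 100 uM, 0.5% DMSO). RNA is isolated and UGT1A1 expression measured by qRT-PCR; changes versus DMSO are fitted in both directions.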

Read-out in assay [8]: UDP glucuronosyltransferase (UGT1A6), UGT1A6 (gene 54578)
Put plainly: LTEA_HepaRG_UGT1A6: Life Technologies and Expression Analysis (LTEA) Assay for UDP glucuronosyltransferase (UGT1A6) using HepaRG (AID 2283539; active = hit-call score of the fitted dose curve at least 0.9, where 1 is the maximum; inactive = score below 0.9). To be noted: mRNA level, 48 h; actives raise or lower the signal. The method in brief:
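Endpoint is UGT1A6 transcript induction or loss in a human liver cell line, quantified by TaqMan qRT-PCR 48 h after dosing. Concentrations ran from 100 uM downward in half-log steps in 0.5% DMSO; activity was fitted in both directions versus vehicle.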

Read-out in assay [9]: X-box binding protein 1 (XBP1), XBP1 (gene 7494)
The assay can be described thus: LTEA_HepaRG_XBP1: Life Technologies and Expression Analysis (LTEA) Assay for X-box binding protein 1 (XBP1) using HepaRG (AID 2283540; active = hit-call score of the fitted dose curve at least 0.9, where 1 is the maximum; inactive = score below 0.9). To be noted: mRNA level, 48 h; actives raise or lower the signal. Put shortly: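 Human HepaRG monolayers receive test chemical for 48 h across an eight-point half-log series starting at 100 uM. XBP1 mRNA gain or loss is scored against DMSO by qRT-PCR.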

The nature of assay [10]: LTEA_HepaRG_LDH_cytotoxicity: Cytotoxicity Assessment in the Life Technologies and Expression Analysis (LTEA) Assay (AID 2283563).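 As to AC50: LDH activity released into spent culture medium as a marker of cell death.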 The method in brief:
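Human HepaRG hepatic cells are treated with test chemicals for 48 h at up to 100 uM in 0.5% DMSO. Cytotoxicity is scored from medium LDH against the vehicle control.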

A short description of assay [11]: ATG_XTT_Cytotoxicity: Cytotoxicity Assessment in the Attagene TRANS-FACTORIAL HepG2 Assay (AID 2283584). Put shortly: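 Transfect HepG2 with GAL4-UAS reporter units, dose compound, incubate 24 h, then measure viable cell number by XTT. Fit concentration response against DMSO baseline.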
The nature of assay [12]: TOX21_p53_BLA_p4_viability: Viability Assessment in the Tox21 HCT-116 p53 Agonism Beta-lactamase Assay, Phase 4 (AID 2283597).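 Also: hits lower the luminescence signal meaning cytotoxicity.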 The method in brief: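 Viability is taken as cellular ATP: after 16 h compound exposure of HCT116 cells and a 2 h room-temperature CCF4-AM substrate step, CellTiter-Glo reagent is added and luminescence is measured 30 min later.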
Assay [13] deals with Cellular tumor antigen p53 (Homo sapiens) (UniProt P04637). Put plainly: TOX21_p53_BLA_p5_ratio: Tox21 HCT-116 p53 Agonism Beta-lactamase Assay, Ratio, Phase 5 (AID 2283599). Put shortly:
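Beta-lactamase reporter ratio (blue 460 nm over green 530 nm, 405 nm excitation) after 2 h CCF4-AM loading, in HCT-116 cells exposed 16 h at 37 C to compounds pinned at 217-fold dilution. Increases relative to DMSO baseline scored.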

A short description of assay [14]: Tanguay_ZF_120hpf_MORT_legacy: (Legacy) Oregon State University Tanguay Lab 120 Hour Post-fertilization zebrafish Assay for Mortality (AID 2283633).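 As to AC50: fitted as increase in binary mortality versus DMSO negative control.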 The method in brief: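 Mortality endpoint from a multiplexed whole-embryo zebrafish screen. Dechorionated wild-type embryos received compound at 6 hpf and remained under static exposure at 28C until 120 hpf, with death noted as a present/absent call.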

A short description of assay [15]: TOX21_p53_BLA_p2_viability: Viability Assessment in the Tox21 HCT-116 p53 Agonism Beta-lactamase Assay, Phase 2 (AID 2283591).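 Also: compound exposure lasted 16 h at 37 °C; actives lower the ATP signal meaning cytotoxicity.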 The method in brief:
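Cytotoxicity readout: CellTiter-Glo ATP luminescence, 30 min at room temperature, after the beta-lactamase read. Cells were HCT116 exposed 16 h at 37C to compounds pin-transferred at 217-fold dilution from DMSO stocks.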

Assay [16] concerns the target Cellular tumor antigen p53 (Homo sapiens) (UniProt P04637). Put plainly: TOX21_p53_BLA_p2_ratio: Tox21 HCT-116 p53 Agonism Beta-lactamase Assay, Ratio, Phase 2 (AID 2283592). Put shortly: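 Cleaved-to-uncleaved substrate ratio (460 vs 530 nm) measured in HCT116 cells with an inducible beta-lactamase reporter linked to p53 activity. Compounds incubated 16 h at 37C before 2 h room-temperature CCF4-AM loading.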

Assay [17] shares this target. The assay can be described thus: TOX21_p53_BLA_p3_ratio: Tox21 HCT-116 p53 Agonism Beta-lactamase Assay, Ratio, Phase 3 (AID 2283596). The method in brief:
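Cells were seeded at 4000/well, rested 5 h at 37C, then dosed with DMSO compound solutions (217-fold dilution) for 16 h. CCF4-AM substrate was loaded for 2 h at room temperature, and the 460/530 nm emission ratio was fitted for gain of signal versus DMSO.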

Assay [18] can be described thus: TOX21_p53_BLA_p5_viability: Viability Assessment in the Tox21 HCT-116 p53 Agonism Beta-lactamase Assay, Phase 5 (AID 2283600). The method in brief:
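Viability is taken from cellular ATP content, measured by luciferase luminescence in the same wells after the beta-lactamase ratio read. Cells are seeded at 4000 per well and exposed to DMSO-dissolved compounds, diluted 217-fold, for 16 h.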

In assay [19] the target is Cellular tumor antigen p53 (Homo sapiens) (UniProt P04637). Put plainly: TOX21_p53_BLA_p4_ratio: Tox21 HCT-116 p53 Agonism Beta-lactamase Assay, Ratio, Phase 4 (AID 2283601). Put shortly: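 Signal is the blue/green (460nm/530nm) ratio of cleaved versus uncleaved CCF4-AM substrate, read after 2 h substrate loading. Cells were HCT116 carrying the p53-responsive beta-lactamase reporter, dosed 16 h at 37C, 5% CO2; CellTiter-Glo measured in parallel.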

The nature of assay [20]: TOX21_p53_BLA_p3_viability: Viability Assessment in the Tox21 HCT-116 p53 Agonism Beta-lactamase Assay, Phase 3 (AID 2283593).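 Also: cells exposed to compound for 16 h before reading.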 Put shortly:
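Cellular ATP was quantified by CellTiter-Glo luminescence, read after 30 min at room temperature. Beforehand, HCT116 cells (4000/well) received compound 5 h post-seeding, 217-fold diluted from DMSO, then incubated 16 h at 37C.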

Where “and” joins values, the source holds several entries; their conditions need not be identical. Identical values can stand only once. Results filed as inconclusive are left out. More than one record can exist for a structure, and the calls need not agree. Calls of active or inactive are those of the source. The calls were made as follows, unless noted: active = hit-call score of the fitted dose curve at least 0.9, where 1 is the maximum; inconclusive = response in the unintended direction; inactive = score below 0.9.

Sequence of Cellular tumor antigen p53 (Homo sapiens) (P04637 whole entry, looked up): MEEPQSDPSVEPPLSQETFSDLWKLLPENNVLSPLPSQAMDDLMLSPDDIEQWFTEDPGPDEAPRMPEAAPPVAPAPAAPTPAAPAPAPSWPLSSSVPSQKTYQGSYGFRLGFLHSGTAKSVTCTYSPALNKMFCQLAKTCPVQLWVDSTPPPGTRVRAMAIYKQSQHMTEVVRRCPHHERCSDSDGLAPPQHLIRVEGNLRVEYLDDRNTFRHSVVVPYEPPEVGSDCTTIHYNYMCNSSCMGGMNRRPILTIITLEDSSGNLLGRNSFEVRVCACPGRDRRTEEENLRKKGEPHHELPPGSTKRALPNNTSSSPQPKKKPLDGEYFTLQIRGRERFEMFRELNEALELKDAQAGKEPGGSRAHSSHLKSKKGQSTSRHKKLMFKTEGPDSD

For `O=C(O)C(F)(F)C(F)(F)C(F)(F)C(F)(F)C(F)(F)C(F)(F)F`, the result in assay [1], in assay [2], in [3], in assay [4], in assay [5] and in [6] was inactive. Moreover, the outcome in assay [7], in [8], in assay [9], in assay [10], in assay [11] and in [12] was inactive. Moreover, the result in [13] and in assay [14] was inactive.

Regarding `COc1cc(-c2ccc(N)c(OC)c2)ccc1N`, the result in assay [1], in assay [2], in assay [3], in assay [4], in assay [5] and in assay [6] was inactive. The call in assay [8], in assay [9], in assay [10], in assay [11], in [15] and in [16] was inactive. In addition, the result in [17], in [12], in assay [13], in assay [18], in assay [19] and in [14] was inactive. In addition, the AC50 (as a rule, the midpoint of the concentration-response curve, whichever way the signal moves) in assay [5] was 42.9 µM (active); in assay [7] it was 25.4 µM (active) and 22.1 µM (active); in assay [16], 63 µM (active); in [17], 63.6 µM (active); in assay [13] it was 71.3 µM (active); in [19], 64 µM (active).

Take `CCc1ccccc1N`: the outcome in [11] was inactive.

For the compound `CC(C)(C)c1cc(O)ccc1O`, the outcome in assay [1], in assay [2], in assay [3], in [4], in assay [5] and in [6] was inactive. The call in assay [7], in [8], in assay [9], in [10], in [11] and in assay [15] was inactive. For the same compound, the outcome in [16], in [20], in assay [17], in [12], in [13] and in assay [18] was inactive. In addition, the outcome in assay [19] was inactive. Besides, the AC50 in assay [14] was 32 µM (active).

Take `CCN1CCC2(CC1)COc1cc3c(cc12)N(C(=O)c1ccc(-c2ccc(-c4nnc(C)o4)cc2C)cc1)CC3`: the AC50 in assay [1] was 75.3 µM (active); in [2] it was 83.8 µM (active); in [3], 29 µM (active); in [5], 46.8 µM (active); in [6] it was 46.8 µM (active); in assay [8], 15.4 µM (active). Besides, the AC50 was 27.4 µM (active) in assay [9]; 24.6 µM (active) in assay [10]; 54.7 µM (active) in assay [15]; 64.8 µM (active) in [16]; 67.5 µM (active) in assay [20]; 45.7 µM (active) in [12]. Further, in assay [19], the AC50 is 57.4 µM (active). Also, the result in assay [4], in assay [7], in assay [17], in assay [13] and in assay [14] was inactive.
